MPTP block: mitochondrial permeability transition pore inhibitors, primary screen, biochemical, isolated mouse mitochondria, absorbance; Ca2+ swelling absorbance, 30 min; inhibition, % at 10 µM; hit rate 1.4% among 360,000; AID 602449, 2012;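 active = inhibition of 50% or more, scaled per plate between neutral and stimulator controls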;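 note: 0% = DMSO wells given calcium and 100% = 1 mM EGTA wells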
SKKanGAS inh: S. pyogenes SKKanGAS growth inhibitors in kanamycin, primary screen, streptokinase expression inhibitor project, SKKanGAS strain, BacTiter-Glo luminescence | 6 h | inhibition, % at 7.5 µM | hit rate 1.3% among 300,000;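 active = mean replicate score, as percent of positive control median, at least 50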;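 note: strain carries kanamycin resistance gene driven by streptokinase promoter and grows in 40 µg/ml kanamycin; loss of luminescence reflects streptokinase promoter inhibition or plain growth inhibition; 0% = median of DMSO wells and 100% = positive control at its reference dose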
Beta apoptosis: inhibitors of cytokine-induced beta cell apoptosis, primary screen, luminescence | INS-1E cytokine-induced death, ATP luminescence, 48 h; percent of positive-control rescue, neutral wells zero | protection from apoptosis, % (concentration not given with the values) | hit rate 0.8% among 300,000;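 active = Every replicate reaches about 75%, or at least half do and their mean reaches it too, limit read from the data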;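 note: 0% = cytokine-treated negative control wells and 100% = positive control rescue; higher means more ATP so stronger rescue from cytokine killing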
NR3A LBD binder: binders of NR3A ligand-binding domain, primary screen, biophysical, differential scanning fluorimetry, uHTS | NR3A LBD differential scanning fluorimetry, Tm shift; 0% = protein alone, 100% = glycine-bound protein | Tm shift relative to glycine control, % at 25 µM | hit rate 2.5% among 340,000;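 active = melting temperature shift of at least 10% of the positive control shift, at one fixed dose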
Mdm2-MdmX inh: inhibitors of human Mdm2-MdmX association, primary screen, cell-based, luminescence, split luciferase, SaOS-2, uHTS. SaOS-2 split-luciferase Mdm2/MdmX complementation. inhibition, % at 8 µM. hit rate 3% among 330,000. Protein Mdm4 (Homo sapiens) + E3 ubiquitin-protein ligase Mdm2 (Homo sapiens), …;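 active = inhibition of at least 50% at 8 µM in the primary screen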
CSC inhib: cancer stem cell viability inhibitors, primary screen, luminescence; inhibition, % at 7.5 µM; cancer stem cell-like cells viability; hit rate 1.1% among 300,000; AID 2717, 2010; in the data active = inhibition above about 75%; tested in HMLE shEcad cells
* marks the source's active call; other numbers are inactive results; ? = inconclusive; · = no result given. Rows were chosen to be rich in hits. Some 6.9% of all compounds tested hit in one or more screens of this group.

SMILES	MPTP block	SKKanGAS inh	Beta apoptosis	NR3A LBD binder	Mdm2-MdmX inh	CSC inhib
CN(C(=O)COC(=O)c1ccccc1Nc1ccccc1)c1c(N)n(Cc2ccccc2)c(=O)[nH]c1=O	-4.4	15.3	5.1	23.5*	38.2	1.3
Cc1cc(C)nc(N/N=C2/CCCC/C2=C\c2ccccc2)n1	-0.2	33.5	77.8*	-1.6	9.4	3.7
Cc1ccc(Nc2cc(C)c3ccc(O)cc3n2)cc1C	6.6	-5.4	-0.3	-2.2	-2.4	86.5*
O=C(Nc1ccc2oc(-c3ccccc3)nc2c1)c1cccs1	-1.1	3.1	8.2	10.7*	-181.1	0.6
CCCC(=O)NC(c1cccs1)c1cc([N+](=O)[O-])c2cccnc2c1O (stereo not drawn)	5.3	85.6*	60.6	-7.1	·	105.7*
COc1ccc(C)cc1NC(=O)C1CCCN(S(=O)(=O)c2ccc3[nH]c(=O)ccc3c2)C1 (stereo not drawn)	0.8	-11.0	6.7	14.8*	27.9	8.5
O=C(Nc1ccccc1)c1ccc(-c2ccc(Br)cc2)o1	27.9	-5.5	3.8	18.8*	-15.3	?
COC(=O)c1ccccc1N=Nc1c(N)n[nH]c1N	1.4	4.5	-2.0	3.4	-0.4	-1.1
CCNC(=S)NNC(=O)c1cc(-c2ccc(OC)cc2)nc2ccccc12	4.4	41.9	53.4	-11.6	-31.2	26.3
COc1cc(Nc2ccccc2Cl)c([N+](=O)[O-])nc1[N+](=O)[O-]	1.0	2.0	·	11.0*	23.7	2.1
C#CCOCCOCCOCCNc1nc(N2CCN(C(=O)CCCCCCCCCCNC(=O)[C@@H](CCC(=O)O)n3cc(CCCCCN)nn3)CC2)nc(N2CCN(C(=O)CCCCCCCCCCNC(=O)[C@H]([C@@H](C)CC)n3cc(CCCCCN)nn3)CC2)n1	-8.8	·	1.2	25.5*	-12.3	14.5
CC(=O)Nc1nnc(-c2ccco2)o1	-0.6	0.1	-7.1	-1.2	-3.6	7.7
COc1ccc(C(C)(C)C)cc1NC(=O)Nc1ccc2c(c1)OCO2	19.9	9.9	4.7	8.4	48.2	83.3*
Cc1ccc2nc(Nc3nc(C)cc(-c4ccccc4)n3)[nH]c(=O)c2c1	1.6	85.9*	21.9	-1.6	38.0	3.4
COc1ccc(CC2(c3ccccc3)NC(=O)NC2=O)cc1 (stereo not drawn)	0.8	·	·	-0.5	·	·
Clc1ccc(COn2c(-c3ccc(Cl)cc3)nc3ccccc32)cc1	3.7	52.5*	9.9	-11.2	21.2	41.8
COc1ccc(CCC(=O)OCC(=O)c2cccc(OC)c2)cc1	2.2	-6.1	-1.1	-1.6	2.9	-2.0
Cc1nn(C)c(C)c1CCC(=O)N1CCCC(N2CCN(c3ccc(F)cc3)CC2)C1 (stereo not drawn)	-0.8	19.9	·	-0.4	19.4	3.7
CC(=O)N1CCc2c(sc(NC(=O)c3ccc([N+](=O)[O-])o3)c2C#N)C1	2.8	15.0	·	-3.5	·	·
Nc1ccc2c(C(F)(F)F)cc(C(F)(F)F)nc2n1	0.1	-3.1	-5.1	-1.1	12.2	-8.5
Nc1c(C(=O)Nc2ccccc2F)sc2nc(-c3cccnc3)ccc12	2.2	2.9	3.3	14.6*	-2.8	17.5
Cc1ccc(Nc2nc(-c3cccs3)cs2)nc1	-1.0	5.6	-0.8	24.2*	-82.7	-2.6
Cc1ccc(C)c(S(=O)(=O)N2CCN(C(=O)C3CCN(c4ncnc5sc(C)c(C)c45)CC3)CC2)c1	2.0	22.1	50.8	1.1	22.5	·
COc1ccc(NC(=S)Nc2ccccc2)c(OC)c1	0.8	-2.4	0.3	-1.0	18.5	5.0
CCOc1ccc(C(NC(=O)/C=C/c2ccco2)c2ccc(OC)c(OC)c2)cc1 (stereo not drawn)	1.1	3.6	-14.3	10.2*	19.9	-5.1
Cc1cnc(C(=O)NC2CCSc3ccccc32)cn1 (stereo not drawn)	-1.4	-1.6	-1.2	0.8	-3.1	0.0
C=CCN1C(=O)CS/C1=N\N=C\c1cccc([N+](=O)[O-])c1	1.0	5.8	3.1	-0.9	-11.8	-0.4
O=C(Nc1ccc(S(=O)(=O)Nc2nccs2)cc1)c1cc(-c2ccccc2)nc2ccccc12	-1.6	42.1	3.8	11.2*	3.8	-10.0
CCSC(=S)c1c(C)[nH]n(-c2ccccc2)c1=O	14.7	57.0*	1.3	4.6	16.5	27.2
CCOc1ccc2nc(N3CCCC(C(=O)NCC4CCCO4)C3)sc2c1 (stereo not drawn)	1.6	7.2	4.6	0.4	-20.9	-20.3

Compound activity deposited in PubChem by several laboratories.
